{"source": "paper PMC9838217", "about": "“Structure of SALL4 zinc finger domain reveals link between AT-rich DNA binding and Okihiro syndrome”", "key": {"[1]": {"biological_target": "T1, SALL4 ZFC4 R900W (HT-SELEX) (Mus musculus, UniProt Q8BX22 870-940, R900W)", "T1 sequence": "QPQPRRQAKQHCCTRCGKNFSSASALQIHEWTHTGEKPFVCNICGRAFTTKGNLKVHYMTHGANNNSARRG", "experiment": "HT-SELEX; high values mean tight binding", "conditions": "protein: recombinant; vector His6-GST; dsDNA, one strand shown", "in_short": "(§1)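 Binding signal is defined as the fold change of each canonical k-mer's read fraction versus the initial random library. Selections used 1 µg of purified recombinant mouse SALL4 zinc finger cluster 4 (residues 870–940) with library DNA (1.5 µg first cycle, 200 ng later) in 100 µl of 10 mM Tris–HCl pH 7.5, 50 mM NaCl, poly(dI-dC) and DTT, for 10 min at room temperature, followed by Ni2+ bead capture, washing and PCR. Up to 6 such cycles were run in triplicate before MiSeq sequencing and 6-mer scanning.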"}, "[2]": {"biological_target": "T2, SALL4 ZFC4 G921D (HT-SELEX) (Mus musculus, UniProt Q8BX22 870-940, G921D)", "T2 sequence": "T1 sequence with W31R, G52D", "experiment": "HT-SELEX; high values mean tight binding", "conditions": "protein: recombinant; vector His6-GST; dsDNA, one strand shown", "in_short": "as §1"}}, "note": "Residue numbers refer to the chain shown, from its start.", "data": [{"sequence": "GGTGCA", "values": [{"measurement": "binding signal", "setting": "[1]", "value": "0.359 ± 0.0169", "unit": "fold-change vs cycle 0"}, {"measurement": "binding signal", "setting": "[2]", "value": "0.479 ± 0.0732", "unit": "fold-change vs cycle 0"}]}, {"sequence": "GATCGC", "values": [{"measurement": "binding signal", "setting": "[1]", "value": "0.301 ± 0.0313", "unit": "fold-change vs cycle 0"}, {"measurement": "binding signal", "setting": "[2]", "value": "0.461 ± 0.0896", "unit": "fold-change vs cycle 0"}]}, {"sequence": "AGGGCG", "values": [{"measurement": "binding signal", "setting": "[1]", "value": "0.146 ± 0.011", "unit": "fold-change vs cycle 0"}, {"measurement": "binding signal", "setting": "[2]", "value": "0.26 ± 0.0708", "unit": "fold-change vs cycle 0"}]}, {"sequence": "CCACCC", "values": [{"measurement": "binding signal", "setting": "[1]", "value": "0.298 ± 0.0277", "unit": "fold-change vs cycle 0"}, {"measurement": "binding signal", "setting": "[2]", "value": "0.395 ± 0.0676", "unit": "fold-change vs cycle 0"}]}, {"sequence": "CCCCCG", "values": [{"measurement": "binding signal", "setting": "[1]", "value": "0.133 ± 0.00946", "unit": "fold-change vs cycle 0"}, {"measurement": "binding signal", "setting": "[2]", "value": "0.239 ± 0.0586", "unit": "fold-change vs cycle 0"}]}, {"sequence": "AAGGCC", "values": [{"measurement": "binding signal", "setting": "[1]", "value": "0.32 ± 0.0161", "unit": "fold-change vs cycle 0"}, {"measurement": "binding signal", "setting": "[2]", "value": "0.435 ± 0.0818", "unit": "fold-change vs cycle 0"}]}, {"sequence": "CGGGCC", "values": [{"measurement": "binding signal", "setting": "[1]", "value": "0.0506 ± 0.00629", "unit": "fold-change vs cycle 0"}, {"measurement": "binding signal", "setting": "[2]", "value": "0.15 ± 0.0772", "unit": "fold-change vs cycle 0"}]}, {"sequence": "GCCGAA", "values": [{"measurement": "binding signal", "setting": "[1]", "value": "0.189 ± 0.0081", "unit": "fold-change vs cycle 0"}, {"measurement": "binding signal", "setting": "[2]", "value": "0.319 ± 0.0704", "unit": "fold-change vs cycle 0"}]}, {"sequence": "GCCCCA", "values": [{"measurement": "binding signal", "setting": "[1]", "value": "0.158 ± 0.0152", "unit": "fold-change vs cycle 0"}, {"measurement": "binding signal", "setting": "[2]", "value": "0.275 ± 0.0854", "unit": "fold-change vs cycle 0"}]}, {"sequence": "CCCGAG", "values": [{"measurement": "binding signal", "setting": "[1]", "value": "0.2602 ± 0.00145", "unit": "fold-change vs cycle 0"}, {"measurement": "binding signal", "setting": "[2]", "value": "0.386 ± 0.0692", "unit": "fold-change vs cycle 0"}]}, {"sequence": "GGCGCA", "values": [{"measurement": "binding signal", "setting": "[1]", "value": "0.0622 ± 0.0107", "unit": "fold-change vs cycle 0"}, {"measurement": "binding signal", "setting": "[2]", "value": "0.16 ± 0.0742", "unit": "fold-change vs cycle 0"}]}, {"sequence": "GGGACC", "values": [{"measurement": "binding signal", "setting": "[1]", "value": "0.257 ± 0.0113", "unit": "fold-change vs cycle 0"}, {"measurement": "binding signal", "setting": "[2]", "value": "0.386 ± 0.0917", "unit": "fold-change vs cycle 0"}]}, {"sequence": "CGCCCC", "values": [{"measurement": "binding signal", "setting": "[1]", "value": "0.0728 ± 0.00775", "unit": "fold-change vs cycle 0"}, {"measurement": "binding signal", "setting": "[2]", "value": "0.173 ± 0.0648", "unit": "fold-change vs cycle 0"}]}, {"sequence": "CCCTCG", "values": [{"measurement": "binding signal", "setting": "[1]", "value": "0.278 ± 0.0226", "unit": "fold-change vs cycle 0"}, {"measurement": "binding signal", "setting": "[2]", "value": "0.388 ± 0.0906", "unit": "fold-change vs cycle 0"}]}, {"sequence": "CGCTCA", "values": [{"measurement": "binding signal", "setting": "[1]", "value": "0.311 ± 0.0311", "unit": "fold-change vs cycle 0"}, {"measurement": "binding signal", "setting": "[2]", "value": "0.445 ± 0.0603", "unit": "fold-change vs cycle 0"}]}, {"sequence": "CGCGTA", "values": [{"measurement": "binding signal", "setting": "[1]", "value": "0.224 ± 0.0194", "unit": "fold-change vs cycle 0"}, {"measurement": "binding signal", "setting": "[2]", "value": "0.34 ± 0.0644", "unit": "fold-change vs cycle 0"}]}, {"sequence": "AACGCC", "values": [{"measurement": "binding signal", "setting": "[1]", "value": "0.242 ± 0.0243", "unit": "fold-change vs cycle 0"}, {"measurement": "binding signal", "setting": "[2]", "value": "0.377 ± 0.0751", "unit": "fold-change vs cycle 0"}]}, {"sequence": "GGCGAC", "values": [{"measurement": "binding signal", "setting": "[1]", "value": "0.0863 ± 0.00668", "unit": "fold-change vs cycle 0"}, {"measurement": "binding signal", "setting": "[2]", "value": "0.208 ± 0.0638", "unit": "fold-change vs cycle 0"}]}, {"sequence": "CGCGAG", "values": [{"measurement": "binding signal", "setting": "[1]", "value": "0.135 ± 0.0168", "unit": "fold-change vs cycle 0"}, {"measurement": "binding signal", "setting": "[2]", "value": "0.231 ± 0.0693", "unit": "fold-change vs cycle 0"}]}, {"sequence": "GCGCTA", "values": [{"measurement": "binding signal", "setting": "[1]", "value": "0.156 ± 0.0119", "unit": "fold-change vs cycle 0"}, {"measurement": "binding signal", "setting": "[2]", "value": "0.291 ± 0.093", "unit": "fold-change vs cycle 0"}]}, {"sequence": "CCGGGA", "values": [{"measurement": "binding signal", "setting": "[1]", "value": "0.237 ± 0.0178", "unit": "fold-change vs cycle 0"}, {"measurement": "binding signal", "setting": "[2]", "value": "0.341 ± 0.0693", "unit": "fold-change vs cycle 0"}]}, {"sequence": "ACCCGG", "values": [{"measurement": "binding signal", "setting": "[1]", "value": "0.233 ± 0.025", "unit": "fold-change vs cycle 0"}, {"measurement": "binding signal", "setting": "[2]", "value": "0.341 ± 0.0691", "unit": "fold-change vs cycle 0"}]}, {"sequence": "GCGAGC", "values": [{"measurement": "binding signal", "setting": "[1]", "value": "0.103 ± 0.00798", "unit": "fold-change vs cycle 0"}, {"measurement": "binding signal", "setting": "[2]", "value": "0.229 ± 0.0707", "unit": "fold-change vs cycle 0"}]}, {"sequence": "AACCGC", "values": [{"measurement": "binding signal", "setting": "[1]", "value": "0.258 ± 0.0187", "unit": "fold-change vs cycle 0"}, {"measurement": "binding signal", "setting": "[2]", "value": "0.396 ± 0.0835", "unit": "fold-change vs cycle 0"}]}, {"sequence": "AGGCCG", "values": [{"measurement": "binding signal", "setting": "[1]", "value": "0.104 ± 0.0123", "unit": "fold-change vs cycle 0"}, {"measurement": "binding signal", "setting": "[2]", "value": "0.216 ± 0.0702", "unit": "fold-change vs cycle 0"}]}, {"sequence": "CGCACC", "values": [{"measurement": "binding signal", "setting": "[1]", "value": "0.132 ± 0.00899", "unit": "fold-change vs cycle 0"}, {"measurement": "binding signal", "setting": "[2]", "value": "0.24 ± 0.0749", "unit": "fold-change vs cycle 0"}]}, {"sequence": "GGACCC", "values": [{"measurement": "binding signal", "setting": "[1]", "value": "0.246 ± 0.0211", "unit": "fold-change vs cycle 0"}, {"measurement": "binding signal", "setting": "[2]", "value": "0.387 ± 0.0656", "unit": "fold-change vs cycle 0"}]}, {"sequence": "GCCGAC", "values": [{"measurement": "binding signal", "setting": "[1]", "value": "0.0865 ± 0.0114", "unit": "fold-change vs cycle 0"}, {"measurement": "binding signal", "setting": "[2]", "value": "0.204 ± 0.0612", "unit": "fold-change vs cycle 0"}]}, {"sequence": "CGACAG", "values": [{"measurement": "binding signal", "setting": "[1]", "value": "0.332 ± 0.0161", "unit": "fold-change vs cycle 0"}, {"measurement": "binding signal", "setting": "[2]", "value": "0.469 ± 0.0472", "unit": "fold-change vs cycle 0"}]}, {"sequence": "ACCGCA", "values": [{"measurement": "binding signal", "setting": "[1]", "value": "0.267 ± 0.0189", "unit": "fold-change vs cycle 0"}, {"measurement": "binding signal", "setting": "[2]", "value": "0.39 ± 0.0525", "unit": "fold-change vs cycle 0"}]}, {"sequence": "CAATAG", "values": [{"measurement": "binding signal", "setting": "[1]", "value": "1.34 ± 0.0439", "unit": "fold-change vs cycle 0"}, {"measurement": "binding signal", "setting": "[2]", "value": "1.31 ± 0.0578", "unit": "fold-change vs cycle 0"}]}, {"sequence": "CGTCGA", "values": [{"measurement": "binding signal", "setting": "[1]", "value": "0.282 ± 0.0144", "unit": "fold-change vs cycle 0"}, {"measurement": "binding signal", "setting": "[2]", "value": "0.423 ± 0.0617", "unit": "fold-change vs cycle 0"}]}, {"sequence": "CGCAGA", "values": [{"measurement": "binding signal", "setting": "[1]", "value": "0.265 ± 0.0309", "unit": "fold-change vs cycle 0"}, {"measurement": "binding signal", "setting": "[2]", "value": "0.379 ± 0.0778", "unit": "fold-change vs cycle 0"}]}, {"sequence": "GCTCGA", "values": [{"measurement": "binding signal", "setting": "[1]", "value": "0.308 ± 0.00752", "unit": "fold-change vs cycle 0"}, {"measurement": "binding signal", "setting": "[2]", "value": "0.475 ± 0.0642", "unit": "fold-change vs cycle 0"}]}, {"sequence": "AGGCGA", "values": [{"measurement": "binding signal", "setting": "[1]", "value": "0.276 ± 0.00793", "unit": "fold-change vs cycle 0"}, {"measurement": "binding signal", "setting": "[2]", "value": "0.438 ± 0.0693", "unit": "fold-change vs cycle 0"}]}, {"sequence": "CCAGGG", "values": [{"measurement": "binding signal", "setting": "[1]", "value": "0.305 ± 0.0286", "unit": "fold-change vs cycle 0"}, {"measurement": "binding signal", "setting": "[2]", "value": "0.408 ± 0.0718", "unit": "fold-change vs cycle 0"}]}, {"sequence": "CCGACC", "values": [{"measurement": "binding signal", "setting": "[1]", "value": "0.172 ± 0.00253", "unit": "fold-change vs cycle 0"}, {"measurement": "binding signal", "setting": "[2]", "value": "0.309 ± 0.075", "unit": "fold-change vs cycle 0"}]}, {"sequence": "CGCTAC", "values": [{"measurement": "binding signal", "setting": "[1]", "value": "0.3 ± 0.026", "unit": "fold-change vs cycle 0"}, {"measurement": "binding signal", "setting": "[2]", "value": "0.426 ± 0.0556", "unit": "fold-change vs cycle 0"}]}, {"sequence": "GCCTCA", "values": [{"measurement": "binding signal", "setting": "[1]", "value": "0.364 ± 0.0186", "unit": "fold-change vs cycle 0"}, {"measurement": "binding signal", "setting": "[2]", "value": "0.513 ± 0.0755", "unit": "fold-change vs cycle 0"}]}]}
